Laboratory results: PubChem BioAssay (EPA / NIEHS)
Active and inactive are the calls of the source. The calls were made as follows: active = hit-call score of the fitted dose curve at least 0.9, where 1 is the maximum; inactive = score below 0.9.

Tests used:
Conditions in all cases: mRNA level, 48 h; actives raise or lower the signal
[1] = read-out: Potassium channel subfamily K member 1 (KCNK1), KCNK1 (gene 3775); assay: LTEA_HepaRG_KCNK1: Life Technologies and Expression Analysis (LTEA) Assay for Potassium channel subfamily K member 1 (KCNK1) using HepaRG (AID 2283511)
Summary of the method: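 KCNK1 transcript measured by TaqMan qRT-PCR against three housekeeping genes, after HepaRG cells were treated 48 h with eight half-log concentrations (top 100 uM, 0.5% DMSO). Curves fitted bidirectionally relative to vehicle.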

[2] = read-out: Keratin 19 (KRT19), KRT19 (gene 3880); assay: LTEA_HepaRG_KRT19: Life Technologies and Expression Analysis (LTEA) Assay for Keratin 19 (KRT19) using HepaRG (AID 2283512)
Summary of the method: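 KRT19 transcript levels, measured by Fluidigm qRT-PCR against three housekeeping genes, are fitted for gain or loss of signal relative to DMSO. Human HepaRG cells receive test chemicals (top 100 uM, half-log steps, 0.5% DMSO) for 48 hours.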

[3] = read-out: JUN Transcription Factor, JUN (gene 3725); assay: LTEA_HepaRG_JUN: Life Technologies and Expression Analysis (LTEA) Assay for JUN Transcription Factor using HepaRG (AID 2283513)
Summary of the method: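 Read-out is JUN transcript level by TaqMan qRT-PCR, normalized to ACTB, GAPDH and POLR2A, after 48 h chemical treatment of HepaRG cells. Concentration-response spanned eight half-log points up to 100 uM in 0.5% DMSO.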

[4] = read-out: Lipase C (LIPC), LIPC (gene 3990); assay: LTEA_HepaRG_LIPC: Life Technologies and Expression Analysis (LTEA) Assay for Lipase C (LIPC) using HepaRG (AID 2283514)
Summary of the method: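 LIPC expression was quantified by qRT-PCR against three housekeeping genes (ACTB, GAPDH, POLR2A). Differentiated human HepaRG cells received eight half-log doses (top 100 uM, 0.5% DMSO) in duplicate for 48 h; fitting bidirectional relative to DMSO.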

[5] = read-out: Lipoprotein lipase (LPL), LPL (gene 4023); assay: LTEA_HepaRG_LPL: Life Technologies and Expression Analysis (LTEA) Assay for Lipoprotein lipase (LPL) using HepaRG (AID 2283515)
Summary of the method: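 LPL transcript levels quantified by TaqMan qRT-PCR against three housekeeping genes after 48 h chemical treatment of HepaRG cells. Eight-point half-log series from 100 uM in 0.5% DMSO, tested in duplicate; bidirectional fitting versus vehicle.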

[6] = read-out: MicroRNA 122 (MIR122), gene 406906; assay: LTEA_HepaRG_MIR122: Life Technologies and Expression Analysis (LTEA) Assay for MicroRNA 122 (MIR122) using HepaRG (AID 2283516); also: the transcript read is the microRNA miR-122
Summary of the method: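 Human liver HepaRG cultures receive test chemicals for 48 h at eight half-log concentrations from 100 uM. Expression is quantified by qRT-PCR with ACTB/GAPDH/POLR2A normalization and fitted bidirectionally against 0.5% DMSO.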

[7] = read-out: matrix metalloproteinase-10 (MMP10), MMP10 (gene 4319); assay: LTEA_HepaRG_MMP10: Life Technologies and Expression Analysis (LTEA) Assay for matrix metalloproteinase-10 (MMP10) using HepaRG (AID 2283517)
Summary of the method: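 Expression measured by TaqMan qRT-PCR with ACTB/GAPDH/POLR2A normalisation after 48 h chemical exposure of HepaRG cells. Eight half-log concentrations, top 100 uM, 0.5% DMSO vehicle, duplicates; gain or loss fitted against vehicle.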

[8] = read-out: MYC, MYC (gene 4609); assay: LTEA_HepaRG_MYC: Life Technologies and Expression Analysis (LTEA) Assay for MYC using HepaRG (AID 2283518)
Summary of the method: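 HepaRG, ~100,000 cells/well, collagen I; 48 h plating; serum-free induction medium; 48 h dosing, duplicate, 100 uM top, half-log, 0.5% DMSO; total RNA → qRT-PCR MYC; gain/loss fit vs DMSO.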

[9] = read-out: matrix metalloproteinase-3 (MMP3), MMP3 (gene 4314); assay: LTEA_HepaRG_MMP3: Life Technologies and Expression Analysis (LTEA) Assay for matrix metalloproteinase-3 (MMP3) using HepaRG (AID 2283519)
Summary of the method: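 Fluidigm-based TaqMan qRT-PCR, normalized to ACTB, GAPDH and POLR2A and fitted bidirectionally versus 0.5% DMSO, measured transcript levels. Treatment: duplicate 48 h exposures of HepaRG cells, ~100,000/well, to eight half-log concentrations topping at 100 uM.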

[10] = read-out: Paternally Expressed 10 (PEG10), PEG10 (gene 23089); assay: LTEA_HepaRG_PEG10: Life Technologies and Expression Analysis (LTEA) Assay for Paternally Expressed 10 (PEG10) using HepaRG (AID 2283520)
Summary of the method: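 Human HepaRG cultures are dosed for 48 h across an eight-point half-log series starting at 100 uM, with 0.5% DMSO as vehicle and baseline. Gain or loss of PEG10 transcript is measured by qRT-PCR and fitted in both directions.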

[11] = read-out: Nuclear factor NF-kappa-B p105 subunit (Homo sapiens) (UniProt P19838); assay: LTEA_HepaRG_NFKB1: Life Technologies and Expression Analysis (LTEA) Assay for Nuclear Factor Kappa B Subunit 1 (NFKB1) using HepaRG (AID 2283521);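 also: differentiated human HepaRG liver cells in serum-free induction medium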
Summary of the method: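 HepaRG, 48 h exposure; 8-pt half-log series from 100 uM in 0.5% DMSO; duplicates. Readout: NFKB1 mRNA by qRT-PCR (Fluidigm arrays), housekeeping-normalized. Gain/loss fit vs DMSO baseline.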

[12] = read-out: Protein phosphatase 2A (PPP2R4), PTPA (gene 5524); assay: LTEA_HepaRG_PPP2R4: Life Technologies and Expression Analysis (LTEA) Assay for Protein phosphatase 2A (PPP2R4) using HepaRG (AID 2283522)
Summary of the method: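 Cells were plated, cultured 48 h, switched to serum-free induction medium, then dosed for 48 h (8 points, max 100 uM, 0.5% DMSO). RNA was isolated and PPP2R4 expression measured by TaqMan qRT-PCR.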

[13] = read-out: Phosphatase and tensin (PTEN), PTEN (gene 5728); assay: LTEA_HepaRG_PTEN: Life Technologies and Expression Analysis (LTEA) Assay for Phosphatase and tensin (PTEN) using HepaRG (AID 2283523)
Summary of the method: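 Read-out: TaqMan qRT-PCR of PTEN transcript, normalized to three housekeeping genes, fitted in both directions against 0.5% DMSO. Differentiated human HepaRG cultures received chemicals for 48 h, eight-point half-log series topping at 100 uM.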

[14] = read-out: solute carrier (SLC22A1), SLC22A1 (gene 6580); assay: LTEA_HepaRG_SLC22A1: Life Technologies and Expression Analysis (LTEA) Assay for solute carrier (SLC22A1) using HepaRG (AID 2283524);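 as to AC50: differentiated human HepaRG liver cells in serum-free induction medium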
Summary of the method: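 Transcript level of SLC22A1 quantified by qRT-PCR (normalized to three housekeeping genes) after 48 h chemical exposure of HepaRG cells, eight concentrations up to 100 µM, half-log steps, 0.5% DMSO vehicle. Gain or loss relative to DMSO fitted bidirectionally.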

[15] = read-out: Pyruvate Dehydrogenase Kinase 4 (PDK4), PDK4 (gene 5166); assay: LTEA_HepaRG_PDK4: Life Technologies and Expression Analysis (LTEA) Assay for Pyruvate Dehydrogenase Kinase 4 (PDK4) using HepaRG (AID 2283525)
Summary of the method: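 Readout is qRT-PCR of PDK4 transcript, normalized to three housekeeping genes, with bidirectional fitting against 0.5% DMSO vehicle. Differentiated HepaRG cells were treated 48 h in serum-free induction medium, duplicate wells, eight-point half-log series topping at 100 uM.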

[16] = read-out: NAD(P)H dehydrogenase [quinone] 1 (NQO1), NQO1 (gene 1728); assay: LTEA_HepaRG_NQO1: Life Technologies and Expression Analysis (LTEA) Assay for NAD(P)H dehydrogenase [quinone] 1 (NQO1) using HepaRG (AID 2283526)
Summary of the method: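 Transcript induction or suppression is quantified by qRT-PCR in human HepaRG liver cells dosed for 48 hours. Eight half-log concentrations topping at 100 uM are used, with 0.5% DMSO as vehicle and baseline.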

[17] = read-out: succinate dehydrogenase complex iron sulfur subunit B (SDHB), SDHB (gene 6390); assay: LTEA_HepaRG_SDHB: Life Technologies and Expression Analysis (LTEA) Assay for succinate dehydrogenase complex iron sulfur subunit B (SDHB) using HepaRG (AID 2283528)
Summary of the method: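 Readout is SDHB transcript level by qRT-PCR, normalised to three housekeeping genes and fitted bidirectionally against 0.5% DMSO vehicle. Human HepaRG cells were treated for 48 h at up to 100 uM.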

[18] = read-out: Signal transducer and activator of transcription 3 (Homo sapiens) (UniProt P40763); assay: LTEA_HepaRG_STAT3: Life Technologies and Expression Analysis (LTEA) Assay for Signal transducer and activator of transcription (STAT3) using HepaRG (AID 2283529)
Summary of the method: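 STAT3 transcript quantified by qRT-PCR against three housekeeping genes (ACTB, GAPDH, POLR2A), fitted both directions relative to DMSO. HepaRG cultures exposed 48 h to eight half-log concentrations, top 100 uM, 0.5% DMSO, serum-free induction medium.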

[19] = read-out: solute carrier (SLCO1B1), SLCO1B1 (gene 10599); assay: LTEA_HepaRG_SLCO1B1: Life Technologies and Expression Analysis (LTEA) Assay for solute carrier (SLCO1B1) using HepaRG (AID 2283530)
Summary of the method: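 HepaRG, serum-free induction medium, 48 h dosing, 8-pt half-log from 100 uM, 0.5% DMSO vehicle, duplicates. Readout: SLCO1B1 mRNA, qRT-PCR, ACTB/GAPDH/POLR2A normalization; up or down fit vs DMSO.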

[20] = read-out: Nuclear factor erythroid 2-related factor 2 (Homo sapiens) (UniProt Q16236); assay: LTEA_HepaRG_NFE2L2: Life Technologies and Expression Analysis (LTEA) Assay for Nuclear factor erythroid 2-related factor 2 (NFE2L2) Transcription Factor using HepaRG (AID 2283527);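 also: TaqMan qRT-PCR transcript level normalised to ACTB GAPDH and POLR2A housekeeping genes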
Summary of the method: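 NFE2L2 transcript level was read by qRT-PCR (housekeeping ACTB/GAPDH/POLR2A normalisation) after 48 h chemical treatment of HepaRG in serum-free induction medium. Duplicate 8-point half-log curves, top 100 uM, 0.5% DMSO vehicle; up- or down-regulation fitted against vehicle.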

Chain of Signal transducer and activator of transcription 3 (Homo sapiens) (P40763 whole entry, looked up): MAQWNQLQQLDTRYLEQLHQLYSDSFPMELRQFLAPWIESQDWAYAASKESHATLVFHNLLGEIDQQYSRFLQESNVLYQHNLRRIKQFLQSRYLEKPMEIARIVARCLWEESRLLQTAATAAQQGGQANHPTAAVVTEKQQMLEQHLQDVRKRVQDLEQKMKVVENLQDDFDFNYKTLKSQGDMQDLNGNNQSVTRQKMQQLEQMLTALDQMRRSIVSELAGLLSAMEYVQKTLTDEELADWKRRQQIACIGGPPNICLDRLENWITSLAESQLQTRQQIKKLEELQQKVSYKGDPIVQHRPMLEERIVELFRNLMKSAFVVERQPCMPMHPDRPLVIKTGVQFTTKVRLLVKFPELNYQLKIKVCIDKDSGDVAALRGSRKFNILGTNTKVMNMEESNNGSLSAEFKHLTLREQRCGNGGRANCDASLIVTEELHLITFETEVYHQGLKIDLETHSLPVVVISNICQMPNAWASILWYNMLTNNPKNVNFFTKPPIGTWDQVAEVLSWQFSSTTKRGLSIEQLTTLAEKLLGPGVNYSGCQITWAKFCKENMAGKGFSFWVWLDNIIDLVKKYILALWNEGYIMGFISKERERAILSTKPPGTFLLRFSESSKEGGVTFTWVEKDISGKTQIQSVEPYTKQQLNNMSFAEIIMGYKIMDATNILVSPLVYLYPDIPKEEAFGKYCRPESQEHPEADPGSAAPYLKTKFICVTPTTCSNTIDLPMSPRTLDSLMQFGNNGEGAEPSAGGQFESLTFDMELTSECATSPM
Chain of Nuclear factor NF-kappa-B p105 subunit (Homo sapiens) (P19838 whole entry, looked up): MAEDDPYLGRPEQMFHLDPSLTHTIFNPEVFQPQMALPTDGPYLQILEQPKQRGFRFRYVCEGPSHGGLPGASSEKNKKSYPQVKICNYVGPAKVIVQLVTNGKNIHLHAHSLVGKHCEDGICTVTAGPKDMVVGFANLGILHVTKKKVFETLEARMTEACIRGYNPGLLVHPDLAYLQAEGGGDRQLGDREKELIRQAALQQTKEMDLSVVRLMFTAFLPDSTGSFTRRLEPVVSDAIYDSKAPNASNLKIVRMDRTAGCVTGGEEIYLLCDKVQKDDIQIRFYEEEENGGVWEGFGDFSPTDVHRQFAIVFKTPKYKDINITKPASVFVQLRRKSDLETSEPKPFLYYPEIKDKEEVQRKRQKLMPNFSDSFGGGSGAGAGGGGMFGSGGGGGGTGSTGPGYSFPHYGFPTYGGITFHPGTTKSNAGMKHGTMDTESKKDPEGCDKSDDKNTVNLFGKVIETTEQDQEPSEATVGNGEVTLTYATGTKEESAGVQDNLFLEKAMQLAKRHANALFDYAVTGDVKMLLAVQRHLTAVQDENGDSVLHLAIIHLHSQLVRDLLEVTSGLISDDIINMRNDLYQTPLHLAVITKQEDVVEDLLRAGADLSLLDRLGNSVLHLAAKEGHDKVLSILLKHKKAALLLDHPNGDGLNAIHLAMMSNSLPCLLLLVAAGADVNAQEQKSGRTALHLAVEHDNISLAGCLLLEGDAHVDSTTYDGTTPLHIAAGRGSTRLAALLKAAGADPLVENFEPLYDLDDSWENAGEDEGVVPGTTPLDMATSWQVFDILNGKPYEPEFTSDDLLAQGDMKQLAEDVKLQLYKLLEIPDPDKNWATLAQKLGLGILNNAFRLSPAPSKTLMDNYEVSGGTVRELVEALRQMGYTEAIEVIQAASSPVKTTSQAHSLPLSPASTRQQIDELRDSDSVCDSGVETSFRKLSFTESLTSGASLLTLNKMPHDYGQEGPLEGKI
Chain of Nuclear factor erythroid 2-related factor 2 (Homo sapiens) (Q16236 whole entry, looked up): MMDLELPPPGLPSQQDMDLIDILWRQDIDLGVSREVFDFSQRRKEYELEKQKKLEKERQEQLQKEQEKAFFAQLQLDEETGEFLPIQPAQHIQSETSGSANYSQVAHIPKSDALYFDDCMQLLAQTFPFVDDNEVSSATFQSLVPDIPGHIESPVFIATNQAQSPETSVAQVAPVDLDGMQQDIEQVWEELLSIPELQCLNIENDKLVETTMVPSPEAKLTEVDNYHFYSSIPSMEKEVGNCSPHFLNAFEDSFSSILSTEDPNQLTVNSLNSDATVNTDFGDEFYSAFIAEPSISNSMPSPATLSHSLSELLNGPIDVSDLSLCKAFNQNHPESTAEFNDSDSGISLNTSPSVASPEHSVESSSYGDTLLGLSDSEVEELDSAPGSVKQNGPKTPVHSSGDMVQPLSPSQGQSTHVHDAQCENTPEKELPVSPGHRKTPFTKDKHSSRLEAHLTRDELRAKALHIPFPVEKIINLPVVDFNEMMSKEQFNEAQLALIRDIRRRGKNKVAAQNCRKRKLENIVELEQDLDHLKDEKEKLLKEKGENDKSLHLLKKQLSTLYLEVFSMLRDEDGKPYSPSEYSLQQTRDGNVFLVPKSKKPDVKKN

SMILES: COC(=O)c1ccccc1O
- outcome [1]: inactive
- outcome [2]: inactive
- outcome [3]: inactive
- outcome [4]: inactive
- outcome [5]: inactive
- outcome [6]: inactive
- outcome [7]: inactive
- outcome [8]: inactive
- outcome [9]: inactive
- outcome [10]: inactive
- outcome [11]: inactive
- outcome [12]: inactive
- outcome [13]: inactive
- outcome [14]: inactive
- outcome [15]: inactive
- outcome [16]: inactive
- outcome [17]: inactive
- outcome [18]: inactive
- outcome [19]: inactive

SMILES: CCN(C(=O)c1cc(C)cc(OC[C@H](C)Nc2ccncc2)c1)C(C)C
- outcome [1]: inactive
- AC50 [2]: 19.3 µM (active)
- outcome [3]: inactive
- AC50 [4]: 33.8 µM (active)
- AC50 [5]: 33.8 µM (active)
- AC50 [6]: 33.8 µM (active)
- AC50 [7]: 33.8 µM (active)
- outcome [8]: inactive
- outcome [9]: inactive
- outcome [10]: inactive
- outcome [11]: inactive
- outcome [12]: inactive
- outcome [13]: inactive
- AC50 [14]: 33.8 µM (active)
- AC50 [15]: 53.7 µM (active)
- outcome [20]: inactive
- outcome [17]: inactive
- outcome [18]: inactive
- outcome [19]: inactive

SMILES: Cc1ccc(O)cc1
- outcome [1]: inactive
- outcome [2]: inactive
- outcome [3]: inactive
- outcome [4]: inactive
- outcome [5]: inactive
- outcome [6]: inactive
- outcome [7]: inactive
- outcome [8]: inactive
- outcome [9]: inactive
- outcome [10]: inactive
- outcome [11]: inactive
- outcome [12]: inactive
- outcome [14]: inactive
- outcome [15]: inactive
- outcome [16]: inactive
- outcome [20]: inactive
- outcome [17]: inactive
- outcome [18]: inactive
- outcome [19]: inactive

SMILES: NC(=O)NO
- outcome [1]: inactive
- outcome [2]: inactive
- outcome [3]: inactive
- outcome [4]: inactive
- outcome [5]: inactive
- outcome [6]: inactive
- outcome [7]: inactive
- outcome [8]: inactive
- outcome [9]: inactive
- outcome [10]: inactive
- outcome [11]: inactive
- outcome [12]: inactive
- outcome [13]: inactive
- outcome [14]: inactive
- outcome [15]: inactive
- outcome [16]: inactive
- outcome [20]: inactive
- outcome [17]: inactive
- outcome [18]: inactive
- outcome [19]: inactive

SMILES: CC(C)CC(C)(O)C#CC(C)(O)CC(C)C (centres undefined)
- outcome [1]: inactive
- outcome [2]: inactive
- outcome [3]: inactive
- outcome [4]: inactive
- outcome [5]: inactive
- outcome [6]: inactive
- outcome [7]: inactive
- outcome [8]: inactive
- outcome [9]: inactive
- outcome [10]: inactive
- outcome [11]: inactive
- outcome [12]: inactive
- outcome [14]: inactive
- outcome [15]: inactive
- outcome [16]: inactive
- outcome [17]: inactive
- outcome [18]: inactive
- outcome [19]: inactive

SMILES: COc1ccc(-n2nc(C(F)F)cc2-c2ccc(S(C)=O)cc2)cc1 (centres undefined)
- outcome [1]: inactive
- outcome [2]: inactive
- outcome [3]: inactive
- outcome [4]: inactive
- AC50 [5]: 31.1 µM (active)
- outcome [6]: inactive
- outcome [7]: inactive
- outcome [8]: inactive
- outcome [9]: inactive
- outcome [10]: inactive
- outcome [11]: inactive
- outcome [12]: inactive
- outcome [13]: inactive
- outcome [14]: inactive
- outcome [15]: inactive
- outcome [16]: inactive
- outcome [17]: inactive
- outcome [18]: inactive
- outcome [19]: inactive
